Results as given in PubChem BioAssay AID1159580 (chemical genetic matrix, 2015).
“And” between values parts separate entries of the source, which are not always exact repeats. Equal entries are not always repeated. Out of some 5,500 compounds screened, about 2,000 (36%) were called active. Roughly 18% stayed inconclusive and do not appear here. Rule as the data show it: active = normalized growth mostly below about 0.91 (no sharp cut-off); inconclusive = no clear call, values can overlap the other calls; inactive = mostly above about 0.92. This is one part of the list.

Assay: chemical genetic growth profiling, strain panel (AID 1159580);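 also: tested at 20 µM; growth read once vehicle control cultures reached saturation at 30 °C; 1 = growth at the plate median or of vehicle wells; lower values mean less growth of the strain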
Conditions: S. cerevisiae deletion strains, growth OD

Measured: normalized growth

O=C1c2ccccc2C(=O)c2ccccc21
inactive: locus YAL013W, strain DEP1, active compounds read low 1 | locus YAL021C, strain ccr4, active compounds read low 0.97 | locus YAL026C, strain drs2, active compounds read low 0.969 | locus YAL030W, strain snc1, active compounds read low 0.995 | locus YBL061C, strain skt5, active compounds read low 0.986 | locus YBR009C, strain hhf1, active compounds read low 0.96 | locus YBR021W, strain FUR4, active compounds read low 1.15 | locus YBR023C, strain chs3, active compounds read low 0.982 | locus YBR171W, strain sec66, active compounds read low 0.978 | locus YBR229C, strain ROT2, active compounds read low 0.999 | locus YBR231C, strain swc5, active compounds read low 0.963 | locus YBR279W, strain paf1, active compounds read low 0.975 | locus YCL011C, strain gbp2, active compounds read low 0.989 | locus YCL016C, strain dcc1, active compounds read low 0.957 | locus YCL029C, strain bik1, active compounds read low 0.994 | locus YCL069W, strain vba3, active compounds read low 0.998 | locus YCR088W, strain abp1, active compounds read low 1.01 | locus YDL005C, strain med2, active compounds read low 0.999 | locus YDL035C, strain GPR1, active compounds read low 0.949 | locus YDL040C, strain nat1, active compounds read low 0.988 | locus YDL074C, strain BRE1, active compounds read low 0.91 | locus YDL101C, strain DUN1, active compounds read low 0.985 | locus YDL134C, strain PPH21, active compounds read low 0.995 | locus YDL185W, strain tfp1, active compounds read low 0.981 | locus YDL192W, strain arf1, active compounds read low 0.99 | locus YDR001C, strain nth1, active compounds read low 0.993 | locus YDR069C, strain doa4, active compounds read low 0.984 | locus YDR101C, strain arx1, active compounds read low 0.989 | locus YDR137W, strain rgp1, active compounds read low 0.947 | locus YDR150W, strain NUM1, active compounds read low 0.969 | locus YDR159W, strain sac3, active compounds read low 1.01 | locus YDR162C, strain NBP2, active compounds read low 0.921 | locus YDR297W, strain sur2, active compounds read low 0.993 | locus YDR318W, strain mcm21, active compounds read low 0.975 | locus YDR334W, strain swr1, active compounds read low 0.974 | locus YDR335W, strain msn5, active compounds read low 0.966 | locus YDR388W, active compounds read low 1 | locus YDR392W, strain spt3, active compounds read low 0.842 | locus YDR502C, strain sam2, active compounds read low 0.991 | locus YEL003W, strain gim4, active compounds read low 0.981 | locus YEL037C, strain rad23, active compounds read low 0.982 | locus YEL061C, strain CIN8 (second series), active compounds read low 0.991 | locus YEL061C, strain CIN8, active compounds read low 1.01 | locus YER015W, strain faa2, active compounds read low 0.957 | locus YER016W, strain bim1, active compounds read low 0.992 | locus YER110C, active compounds read low 0.986 | locus YER111C, strain swi4, active compounds read low 1 | locus YER155C, strain BEM2 (second series), active compounds read low 0.968 | locus YER155C, strain BEM2, active compounds read low 1.02 | locus YER167W, strain BCK2, active compounds read low 0.976 | locus YFR010W, strain ubp6, active compounds read low 0.982 | locus YGL078C, strain dbp3, active compounds read low 0.978 | locus YGL086W, strain mad1, active compounds read low 0.967 | locus YGL167C, strain pmr1, active compounds read low 0.963 | locus YGL173C, strain kem1, active compounds read low 0.997 | locus YGL227W, strain vid30, active compounds read low 1 | locus YGL240W, strain doc1, active compounds read low 1 | locus YGL248W, strain PDE1, active compounds read low 1.01 | locus YGL253W, strain hxk2, active compounds read low 0.968 | locus YGR078C, strain PAC10, active compounds read low 0.963 | locus YGR135W, strain pre9, active compounds read low 0.994 | locus YGR229C, strain SMI1, active compounds read low 0.854 | locus YGR252W, strain gcn5, active compounds read low 1.01 | locus YHR013C, strain ard1, active compounds read low 0.974 | locus YHR027C, strain rpn1, active compounds read low 0.965 | locus YHR030C, strain SLT2, active compounds read low 1.01 and 1.02 | locus YHR079C, strain IRE1 (second series), active compounds read low 0.994 | locus YHR079C, strain IRE1, active compounds read low 1.04 | locus YHR094C, strain hxt1, active compounds read low 0.98 | locus YHR129C, strain ARP1, active compounds read low 1 | locus YHR142W, strain chs7, active compounds read low 0.93 | locus YHR200W, strain rpn10, active compounds read low 0.988 | locus YIL066C, strain RNR3, active compounds read low 0.95 | locus YIL073C, strain SPO22, active compounds read low 0.832 | locus YIL125W, strain kgd1, active compounds read low 0.989 | locus YIR030C, strain dcg1, active compounds read low 0.998 | locus YJL092W, strain hpr5, active compounds read low 0.992 | locus YJL095W, strain BCK1 (second series), active compounds read low 1 | locus YJL095W, strain BCK1, active compounds read low 0.994 and 1.03 | locus YJL115W, strain asf1, active compounds read low 0.998 | locus YJL129C, strain trk1, active compounds read low 1.07 | locus YJL134W, strain LCB3, active compounds read low 0.988 | locus YJL154C, strain vps35, active compounds read low 1 | locus YJL164C, strain tpk1, active compounds read low 0.975 | locus YJL166W, strain qcr8, active compounds read low 1 | locus YJL168C, strain set2, active compounds read low 1 | locus YJL187C, strain SWE1 (second series), active compounds read low 0.982 | locus YJL187C, strain SWE1, active compounds read low 0.989 | locus YJR043C, strain POL32, active compounds read low 0.958 | locus YJR066W, strain TOR1, active compounds read low 0.982
active: locus YDR195W, strain ref2 1.24 [resistant]
